Here are results for 60 molecules from PubChem BioAssay AID1021 (Emory University Molecular Libraries Screening Center, 2008).

SMILES strings stand for the structures. Values joined by “and” are separate entries in the source; they are usually repeats but may differ in a detail not shown here. Equal entries are not always repeated. The whole screen tested about 220,000 compounds, of which about 2,100 (0.95%) were called active.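 The calls were made as follows: active = compounds that cut the binding signal by more than half at the single screening dose; inactive = the rest.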 The entries come from a sample that favours actives as a whole. Some compounds were tested as several samples or in several runs, with calls that do not always agree.

In the assay the target is Induced myeloid leukemia cell differentiation protein Mcl-1 (Homo sapiens) (UniProt Q07820). As to the kind of experiment: Mcl-1/Bid binding inhibitors, primary screen, biochemical, TR-FRET, 1536-well (AID 1021).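 Also: His-tagged Mcl-1 with europium anti-His antibody binding Bid BH3 peptide; 0% = Mcl-1 plus peptide wells and 100% = peptide-only wells.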 Conditions: TR-FRET Mcl-1/Bid-Dy647 peptide binding, at 21.7 µM, stronger effect = higher value. (TR-FRET usually uses a lanthanide donor and a delayed reading to cut background.)
Induced myeloid leukemia cell differentiation protein Mcl-1 (Homo sapiens), sequence (Q07820 whole entry, looked up): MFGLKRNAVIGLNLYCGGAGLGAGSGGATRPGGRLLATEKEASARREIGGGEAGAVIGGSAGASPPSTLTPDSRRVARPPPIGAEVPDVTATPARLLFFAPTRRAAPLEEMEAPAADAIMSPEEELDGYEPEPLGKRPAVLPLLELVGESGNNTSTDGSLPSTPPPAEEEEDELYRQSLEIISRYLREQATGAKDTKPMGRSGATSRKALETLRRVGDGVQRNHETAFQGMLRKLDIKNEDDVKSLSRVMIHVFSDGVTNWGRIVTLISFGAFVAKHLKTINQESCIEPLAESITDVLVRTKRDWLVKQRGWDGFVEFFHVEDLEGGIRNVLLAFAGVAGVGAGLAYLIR
On to `O=C(Cn1nnc(-c2ccccc2)n1)N/N=C/c1ccc(-c2ccc(Cl)cc2)o1`, for which the inhibition (commonly the relative decrease from the control value, in per cent) was 61% (active).

With `COc1c(C=O)c(CCN(C)C(=O)c2ccc(F)cc2)cc2c1OCO2`, the inhibition is 0.65% (inactive).

Regarding `CC1=CC2=NC(=O)CC(C)(C(=O)N(CC(=O)NC(C)(C)C)Cc3ccccc3)N2C=C1` (stereo not given), the inhibition was -15.8% (inactive).

In the case of `Cc1noc(C)c1S(=O)(=O)Nc1ccc(C(=O)N2CCN(c3ccc(F)cc3)CC2)cc1`, the inhibition was -10.6% (inactive).

Regarding `O=C(Nc1ccc2oc(-c3ccccc3F)nc2c1)c1ccco1`, the inhibition was -18.3% (inactive).

For `O=C(NC1CC1)C1=C[C@H](c2c[nH]c3ccccc23)C[C@H](OCc2ccc(CO)cc2)O1`, the inhibition was -70.3% (inactive).

Take `CC(Sc1nnc2c(n1)C1CCC2(C)C1(C)C)C(=O)Nc1ccccc1` (stereo not given): the inhibition is 66.7% (active).

For `CC1=CC=CN2C1=NC(=O)CC2(C)C(=O)N(CC(=O)NC1CCCC1)c1ccccc1C` (stereo not given), the inhibition was 50.7% (active).

With `CC(C)C(=O)N1CCC2(CC1)Oc1ccc(F)cc1C(=O)C21CC(c2ccccc2)=NO1` (stereo not given), the inhibition is -8.72% (inactive).

Take `CS(=O)(=O)c1ccc2nc(NC(=O)C3CCCCC3)sc2c1`: the inhibition is -11% (inactive).

As to `NCC(=O)c1cccc2ccc[n+]([O-])c12`, the inhibition is -13.8% (inactive).

For `COc1ccc(CNC2CCCCC2)cc1`, the inhibition was 64.1% (active).

`CC(C)CC(=O)NC(=S)NNC(=O)c1cccc([N+](=O)[O-])c1`: the inhibition is -73.3% (inactive).

Consider `O=c1[nH]c2ccccc2n2c(-c3ccccc3)nnc12`, for which the inhibition was 64.9% (active).

As for `Cc1ccc(C2C3=C(Nc4[nH]n(-c5ccccc5)c(=O)c42)c2ccccc2C3=O)cc1` (stereo not given), the inhibition was 84.6% (active).

In the case of `Cc1cccc(NC(=O)c2ccc3ccccc3n2)n1`, the inhibition is -24% (inactive).

Consider `O=c1[nH]nc(SCCS(=O)(=O)c2ccc(F)cc2)n1-c1ccccc1C(F)(F)F`, for which the inhibition was -37.5% (inactive).

Regarding `O=C(O)C(NS(=O)(=O)c1cccc2nsnc12)c1ccccc1` (stereo not given), the inhibition was -3.92% (inactive).

For the molecule `COc1cc(OC)nc(N/N=C(\c2ccccc2)c2ccncc2)n1`, the inhibition is 1.66% (inactive).

For `CCCCCCCCCCCCC(NC(C)=O)(C(=O)OCC)C(=O)OCC`, the inhibition was 1.76% (inactive).

Turning to `Cc1cccc(OCc2ccc(C(=O)Nc3ccc(F)cc3)cc2)c1`, the inhibition is 11% (inactive).

As to `COc1ccc(CCN(C)C(=O)C2CCCN(Cc3ccc(OC)c(OC)c3)C2)cc1OC` (stereo not given), the inhibition is -22.7% (inactive) and 54.1% (active).

On to `COc1ccc(C(=O)Nc2cccnc2)cc1C(=O)Nc1cccnc1`, for which the inhibition was 14.7% (inactive).

Consider `O=C(Oc1cccc(N2C(=O)C3C4c5ccccc5C(c5ccccc54)C3C2=O)c1)c1ccco1` (stereo not given), for which the inhibition was 92% (active).

For the molecule `COc1ccc(NC(=O)CCN2C(=O)/C(=C/c3ccc4c(c3)OCO4)SC2=S)cc1`, the inhibition is -17% (inactive).

For `Cc1cc(NS(=O)(=O)c2ccc(NC(=O)c3cccc(OC(F)F)c3)cc2)nc(C)n1`, the inhibition was -2.38% (inactive).

Regarding `CC1(C)OC(=O)N2CCc3ccccc3C21C` (stereo not given), the inhibition is 6.73% (inactive).

Consider `O=C(NNc1ccccc1Cl)C(O)(c1cccc(C(F)(F)F)c1)c1cccc(C(F)(F)F)c1`, for which the inhibition is 3.27% (inactive).

Consider `O=C(NCCCn1ccnc1)C(=O)NCC1OCCN1S(=O)(=O)c1cc(F)ccc1F` (stereo not given), for which the inhibition is -20.9% (inactive).

Turning to `O=C(O)CCc1cccnc1`, the inhibition was -29.9% (inactive).

With `COc1ccc(/C=C/CN2CCN(Cc3ccc(C)cc3)C(CCO)C2)cc1` (stereo not given), the inhibition is -9.23% (inactive).

As for `COc1cccc(NC(=O)CN(C)C(C)C(=O)Nc2ccc(C#N)cc2)c1` (stereo not given), the inhibition was -15.1% (inactive).

Turning to `CC(=O)Oc1cccc(N2C(=O)C3CC=C(Cl)CC3C2=O)c1` (stereo not given), the inhibition was -19.4% (inactive).

On to `O=C(NCCc1ccccn1)c1cccnc1Oc1ccc(Cl)cc1`, for which the inhibition was -2.11% (inactive).

Turning to `O=C(C[n+]1ccc2c(c1)nnn2-c1ccccc1)c1ccc(Cl)cc1`, the inhibition is -1.27% (inactive).

On to `O=C(Cn1c[n+](CC(=O)c2ccc([N+](=O)[O-])cc2)cn1)c1ccc([N+](=O)[O-])cc1`, for which the inhibition is -21.7% (inactive) and -16.6% (inactive).

Take `CCc1ccccc1NC(=O)CSc1nnc(-c2ccncc2)o1`: the inhibition was -14.6% (inactive).

Take `Cc1ccc(C(=O)OC2=CC(=O)CC(C)(C)C2)cc1`: the inhibition was 89.4% (active).

Take `CC(=O)c1ccc(NC(=O)C(C)NCc2ccc(Cl)cc2)cc1` (stereo not given): the inhibition is 3.24% (inactive).

For the molecule `O=C(NC1CC1)c1ccc2c(c1)NC(=O)c1ccccc1S2`, the inhibition was -30.3% (inactive).

As for `Cc1ccccc1-c1nnc(SCC(=O)NCc2ccc3c(c2)OCO3)n1C`, the inhibition was -9.98% (inactive).

`CCCNC(=O)NC(=O)COC(=O)CC(NC(N)=O)c1ccc(Cl)cc1` (stereo not given): the inhibition was -14.2% (inactive).

For `CC1CN(S(=O)(=O)c2ccccc2)C(C)CN1S(=O)(=O)c1ccccc1` (stereo not given), the inhibition is -4.73% (inactive).

Take `FC(F)(F)c1cccc(N/N=C/c2ccccc2)c1`: the inhibition was 93.7% (active).

As for `COc1ccc(CN2CCCC(C(=O)c3ccc(Cl)cc3)C2)cc1Cn1cncn1` (stereo not given), the inhibition was -25.6% (inactive).

Regarding `CCc1ccccc1N1CN(Cc2ccco2)CNC1=S`, the inhibition is -26.9% (inactive).

Turning to `O=C(O/N=C(/c1ccccc1)c1ccncc1)c1ccccc1[N+](=O)[O-]`, the inhibition was -11.8% (inactive).

On to `O=C(CCCl)Nc1ccc(S(=O)(=O)NCc2ccco2)cc1`, for which the inhibition was -69.5% (inactive).

Consider `CCOc1cc(C(=S)N2CCOCC2)ccc1O`, for which the inhibition was 74.5% (active).

For `O=S(=O)(c1cccc(-c2nnc(SC(F)F)n2-c2ccccc2)c1)N1CCCCC1`, the inhibition is 91.8% (active).

`O=C(Nc1ccccc1)c1ccc2c(c1)OCO2`: the inhibition was 1.56% (inactive).

On to `Cc1ccc(N=Nc2c(C)[nH]n(-c3ccccc3)c2=O)cc1`, for which the inhibition is -11.4% (inactive).

Consider `O=C(N/N=C/c1ccc([N+](=O)[O-])o1)c1cn(-c2ccccc2)nc1-c1ccc(F)cc1`, for which the inhibition is 25.7% (inactive).

On to `CNC(=S)N1CCN(c2ccccn2)CC1`, for which the inhibition was -63.9% (inactive).

On to `OCC1(Cc2ccccc2C(F)(F)F)CCN(Cc2cccc3cnccc23)CC1`, for which the inhibition was -14.6% (inactive).

Consider `COC(OC)c1ccnc(SCc2ccccc2Cl)n1`, for which the inhibition is -7.91% (inactive).

As for `Cc1cccn2c(CNCC(C)Oc3cccnc3)c(C(=O)N3CCOCC3)nc12` (stereo not given), the inhibition was -13.2% (inactive).

For `COc1ccc(Cl)cc1C(=O)NCc1cn(C)nc1C`, the inhibition is -17.2% (inactive).

For `CC(OC(=O)c1ccc(NS(=O)(=O)c2ccc3[nH]c(=O)[nH]c3c2)cc1)C(=O)Nc1cccc(Cl)c1Cl` (stereo not given), the inhibition is -92.2% (inactive).

As to `COc1ccc(C(=O)C2CCCN(Cc3ccc4nonc4c3)C2)c(C)c1` (stereo not given), the inhibition is -14.3% (inactive).
